Measurements as given in PubChem BioAssay (EPA / NIEHS).
A structure can be active in one record and inactive in another. Activity calls are given as the source filed them. How the source made its calls: active means hit-call score of the fitted dose curve at least 0.9, where 1 is the maximum; inactive means score below 0.9.

Assay: ATG_VDRE_CIS: Attagene CIS-FACTORIAL HepG2 Assay for human Vitamin D Receptor Element (VDRE) (AID 2282968)
Conditions: HepG2 VDRE cis-reporter transcription, actives raise or lower the signal
Method: ATG_CIS is a cell-based, multiplexed-readout assay that uses HepG2, a human liver cell line, with measurements taken at 24 hours after chemical dosing in a 24-well plate.ATG_VDRE_CIS is one of 52 assay component(s) measured or calculated from the ATG_CIS assay. It is designed to make measurements of mRNA induction, a form of inducible reporter, as detected with fluorescence intensity signals by Reverse transcription polymerase chain reaction (RT-PCR) and Capillary electrophoresis technology.Data from the assay component ATG_VDRE_CIS was analyzed into 1 assay endpoint. This assay endpoint, ATG_VDRE_CIS, was analyzed with bidirectional fitting relative to DMSO as the negative control and baseline of activity. Using a type of inducible reporter, measures of mRNA for gain or loss-of-signal activity can be used to understand the reporter gene at the transcription factor-level as they relate to the gene VDR. Furthermore, this assay endpoint can be referred to as a primary readout, because this assay has produced multiple assay endpoints where this one serves a reporter gene function. To generalize the intended target to other relatable targets, this assay endpoint is annotated to the nuclear receptor intended target family, where the subfamily is non-steroidal.
Human liver HepG2 cells are transiently transfected with multiple reporter transcription units (MRTUs) in 6-well plates using FuGene 6 reagent (Roche; 3 ml FuGene/1 mg DNA). The MRTU constructs are regulated by a cis-regulating element (promoter). […] A major difference between the CIS and TRANS system is that in CIS activities of endogenous TFs are measured, whereas the TRANS assay evaluates changes in activities of exogenous, chimeric NR-Gal4 proteins. […] At the end of 24 hour incubation, total RNA was isolated using TriZol reagent (Invitrogen). The isolated RNA is then reverse-transcribed using oligo(dT) primer and Mo-MLV reverse transcriptase (Invitrogen) with DNAse I (Ambion) treatment for 30 min. The one-tenth of the produced cDNA was amplified by PCR using Taq DNA polymerase (Invitrogen) and two reporter sequence-specific primers. The PCR products were fluorescently labeled by primer extension with 6-arboxyfluorescein (6-FAM) 5'-labeled reporter sequence-specific primer (2 min at 95 C, 20 s at 68 C and 10 min at 72 C) and these products were digested with 5U of HpaI (New England Biolabs) for 2h at 37 C. The fragments were purified using Qiaquick PCR columns (Qiagen), analyzed on an ABI 3130xL genetic analyzer (Applied Biosystems) with peak positions identified by using a set of X-rhodamine (ROX)-labeled MapMarker1000 molecular weight standards (BioVentures). The raw capillary electrophoresis data was processed using Attagraph software (Attagene).

Row | Compound | outcome | AC50
1 | O=C(O)CN(CC(=O)O)CC(=O)O | inactive | –
2 | NC1CCCCC1 | inactive | –
3 | CCCCCCC(CCCCCCCCCCC(=O)OCC(COC(C)=O)OC(C)=O)OC(C)=O (stereo not given) | inactive | –
4 | O=C(O)c1[nH]n(-c2ccc(S(=O)(=O)O)cc2)c(=O)c1N=Nc1ccc(S(=O)(=O)O)cc1 | inactive | –
5 | c1ccc2occc2c1 | inactive | –
6 | Cc1cc(SC2=C(O)C[C@@](CCc3ccc(N)cc3)(C(C)C)OC2=O)c(C(C)(C)C)cc1CO | – | 5.63 µM (active)
7 | C=CCCCCCCCCCCCC | inactive | –
8 | O=C1CCCCC1 | inactive | –
9 | CC(=O)OCC(COC(C)=O)OC(C)=O | inactive | –
10 | CC(C)OC(=O)C(C)(C)Oc1ccc(C(=O)c2ccc(Cl)cc2)cc1 | – | 27.6 µM (active)
11 | CCc1cc(C2=C(C(=O)O)N(c3ccccc3C(F)(F)F)S(=O)(=O)c3ccccc32)cc2c1OCO2 | – | 11.8 µM (active)
12 | CC1(C)C(=O)NC(=O)N1CO | inactive | –
13 | CCCCCCCC(=O)OC | inactive | –
14 | Oc1ccc(O)cc1 | inactive | –
15 | COC(=O)CCC(=O)OC | inactive | –
16 | CCc1nc(N)nc(N)c1-c1ccc(Cl)cc1 | – | 100 µM (active)
17 | O=NO | inactive | –
18 | CC(C)NCC(O)c1ccc(O)c(O)c1 (stereo not given) | inactive | –
19 | COC(=O)CCCC(=O)OC | inactive | –
20 | Oc1ccccc1O | – | 27.5 µM (active)

Row | Compound | outcome | AC50
21 | CC(=O)S[C@H](C(=O)N[C@H]1Cc2ccccc2[C@H]2CCC[C@@H](C(=O)O)N2C1=O)C(C)C | inactive | –
22 | NC=O | inactive | –
23 | CC(C)c1cccc(C(C)C)c1 | inactive | –
24 | CCCCCCCCCC[N+](C)(C)[O-] | inactive | –
25 | CCCCCCCCCCCCCCOS(=O)(=O)O | inactive | –
26 | CS(=O)(=O)c1ccc([C@@H](C[C@H]2CCC(=O)C2)C(=O)Nc2cnccn2)cc1Cl | inactive | –
27 | CC(C)(C)c1ccccc1 | inactive | –
28 | CC(C)COC(=O)CCCCC(=O)OCC(C)C | inactive | –
29 | CCCCC(CC)COP(=O)(OCC(CC)CCCC)OCC(CC)CCCC (stereo not given) | – | 0.61 µM (active)
30 | COc1ccc(OC(F)(F)F)cc1CN[C@H]1CCCN[C@H]1c1ccccc1 | – | 4.99 µM (active)
31 | CSc1ccc(Oc2ccc(S(N)(=O)=O)cc2CN(C)C)cc1C | – | 29.8 µM (active)
32 | CO[C@@H]1COCC[C@@H]1N[C@@H]1CC[C@@](C(=O)N2CCc3ncc(C(F)(F)F)cc3C2)(C(C)C)C1 | inactive | –
33 | Cc1occc(=O)c1O | inactive | –
34 | C/C=C/C=C/C(=O)O | inactive | –
35 | CCCCCCC(C=O)=Cc1ccccc1 | inactive | –
36 | CC(=O)O[C@]1(C(C)=O)CC[C@H]2[C@@H]3C=C(Cl)C4=CC(=O)[C@@H]5C[C@@H]5[C@]4(C)[C@H]3CC[C@@]21C | inactive | 24.1 µM (active)
37 | O=C(Oc1ccccc1)c1cccc(C(=O)Oc2ccccc2)c1 | inactive | –
38 | Nc1nc(Cl)nc2c1ncn2[C@H]1C[C@H](O)[C@@H](CO)O1 | inactive | –
39 | CN(C)C(=O)NC1(c2ccccc2)CCN(CCC[C@]2(c3ccc(Cl)c(Cl)c3)CCCN(C(=O)c3ccccc3)C2)CC1 | – | 2.75 µM (active)
